A selection: hits, their analogues and other compounds. The true share with any hit is near 2.4%.
WRN helicase inh = qHTS for Inhibitors of WRN Helicase; Potency, µM (series often up to 114 µM), inactives show at the top dose activity change, negative = inhibition, usual class: inhibitors; actives 0.46% (n = 360,000); WRN helicase unwinding, fluorescent forked duplex, kinetic; also: % is scaled to controls: 0 for no effect and ±100 for the full control effect; nearly all actives have a fitted effect of over 55% in size
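Fluorescence dequenching readout, ex 525 nm/em 598 nm, kinetic mode: forked duplex DNA (100 nM final) with adjacent fluorophore and quencher unwound by WRN (20 nM final) with 2 mM ATP. Compound preincubation 15 min, room temperature.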
POLB inh = qHTS Assay for Inhibitors of DNA Polymerase Beta | P06746 | Pol beta primer extension/strand displacement, fluorescence kinetic | AID 485314, 2010 | actives 1.3% (n = 340,000) | Potency, µM (top dose mostly 114 µM), for the others: at the highest dose activity change, negative = inhibition, actives largely listed as inhibitors; also: % is scaled to controls: 0 for no effect and ±100 for the full control effect
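Kinetic readout of DNA synthesis with strand displacement by Pol beta. Compound and 10 nM enzyme sit 15 min at room temperature; 50 nM substrate starts the reaction, read immediately and at 10 min.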
Pol iota inh = qHTS for Inhibitors of Polymerase Iota. DNA polymerase iota (Homo sapiens), Q9UNA4. Pol iota fluorescent replication assay, 10 min. Potency, µM (doses to about 115 µM), inactives show top-dose activity, negative = inhibition, hits mostly inhibitors. actives 1% (n = 390,000). AID 588590, 2011
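Pol iota at 10 nM preincubated 15 min with compounds at room temperature; reaction started with fluorescent substrate, 50 nM final. Fluorescence read kinetically at 0 and 10 min; buffer-only wells as negative control.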
Pol eta inh = qHTS for Inhibitors of Polymerase Eta. recombinant Pol eta, fluorescent DNA replication assay. AID 588591, 2011. Potency, µM (series often up to 114 µM), inactives show top-dose activity change, negative = inhibition, actives largely listed as inhibitors. actives 1.2% (n = 390,000). DNA polymerase eta (Homo sapiens), Q9Y253; also: % is scaled to controls: 0 for no effect and ±100 for the full control effect
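Pol eta at 10 nM preincubated with compounds 15 min at room temperature; reaction started with fluorescent substrate (50 nM final) and read kinetically at 0 and 10 min.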
FEN1 inhibitor = qHTS Assay for the Inhibitors of Human Flap endonuclease 1 (FEN1). P39748. Recombinant FEN1 flap cleavage, fluorescence, 15 min. Potency, µM (top dose mostly 114 µM), inactives show at the top dose activity change, negative = inhibition, hits mostly inhibitors. actives 0.35% (n = 390,000); also: % is scaled to controls: 0 for no effect and ±100 for the full control effect; nearly all actives have a fitted effect of over 65% in size
Target sequence (P39748 whole entry, looked up): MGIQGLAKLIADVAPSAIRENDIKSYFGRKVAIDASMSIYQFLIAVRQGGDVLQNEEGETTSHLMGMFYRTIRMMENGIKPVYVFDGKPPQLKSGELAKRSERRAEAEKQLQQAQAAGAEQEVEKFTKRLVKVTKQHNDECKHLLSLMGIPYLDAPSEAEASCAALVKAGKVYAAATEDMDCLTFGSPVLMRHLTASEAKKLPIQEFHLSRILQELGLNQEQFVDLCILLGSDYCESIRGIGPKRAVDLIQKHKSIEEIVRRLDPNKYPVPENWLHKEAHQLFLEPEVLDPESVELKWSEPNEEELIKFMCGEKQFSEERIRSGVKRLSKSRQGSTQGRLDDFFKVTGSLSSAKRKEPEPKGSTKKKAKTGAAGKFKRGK
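With each library titrated from low to high concentration, compounds met 10 nM FEN1 for 15 min at room temperature before 50 nM substrate was added; readings at 0 and 15 min fed four-parameter Hill curve fits.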
POLK inh = qHTS for Inhibitors of Polymerase Kappa. DNA polymerase kappa (Homo sapiens), Q9UBT6. purified Pol kappa, fluorescent DNA synthesis assay, 10 min. Potency, µM (top dose mostly 107 µM), without a hit: top-dose activity, negative = inhibition, actives largely listed as inhibitors. actives 0.53% (n = 400,000). AID 588579, 2011; also: % is scaled to controls: 0 for no effect and ±100 for the full control effect
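Enzyme at 10 nM met test compounds for 15 min at room temperature. Substrate addition (50 nM final) began the reaction, which was monitored by fluorescence at 0 and 10 min.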
Starred values were filed as active, the others as inactive; ? = inconclusive; . = no result given; [ ] = dose if it differs, or a comment. Calls follow the shape of the dose curve; as a rule, active = well fitted curve in the direction sought with a large enough effect; inconclusive = small, poorly fitted or top-dose-only effect, or another doubt; inactive = no such curve, though single readings can be large; an effect the other way counts as inactive or inconclusive. Potency is read from the fitted curve at half-maximal effect.

SMILES | WRN helicase inh | POLB inh | Pol iota inh | Pol eta inh | FEN1 inhibitor | POLK inh
COc1ccc(Cl)cc1NC(=O)c1cnc2sc(N3CCOCC3)nn2c1=O | . | 32% | 0% | 1% | -7% | 8%
CCOC(=O)c1noc2ncnc(N3CCN(c4cccc(Cl)c4)CC3)c12 | . | -29% | 9% | -13% | 7% | 0%
CN(C)c1ccc(/C=C/C(=O)c2ccccc2)cc1[N+](=O)[O-] | 7% | -28% | -1% | -13% | -12% | -17%
CCOCCCNC(=O)c1cc2c(-c3ccc(OC)c(OC)c3)nn(C)c2s1 | . | -24% | -5% | ? | ? | 0%
O=C(Nc1cc(Cl)ccc1Cl)c1cc([N+](=O)[O-])cc(Br)c1O | . | . | ? | . | 50µM* | -44%
COc1cccc(CN(C(=O)c2oc3ccc(Br)cc3c2C)C2CCS(=O)(=O)C2)c1 (centres undefined) | . | 1% | -10% | -8% | -1% | -24%
COc1ccc(N=C2S/C(=C\c3ccc(OCC(=O)O)cc3)C(=O)N2CCc2c[nH]c3ccccc23)cc1 | ? | 4µM* | ? | -19% | -13% | 16µM*
O=c1cc(CSc2n[nH]c(-c3ccncc3)n2)nc2sccn12 | 0%[11.6 µM] | 10µM* | 50µM* | ? | 3% | ?
O=C(O)c1ccc(COc2ccccc2/C=C2\NC(=O)N(Cc3ccccc3)C2=O)cc1 | -14% | -5% | 29% | 5% | ? | -18%
O=C1C(=O)c2ccccc2C(O)=C1CCCCl | 13% | 30% | 14µM* | ? | ? | -9%
CCOC(=O)c1c(-c2ccco2)csc1NC(=O)COC(=O)c1cnc(C)cn1 | -30% | . | 40µM* | 25µM* | -14% | ?
COC(=O)c1ccc(Nc2ncnc3c2nc2n3CCCC2)cc1 | . | 1% | -11% | -1% | 12% | -19%
O=C(C[n+]1cc(Br)cc2ccccc21)c1ccc(O)c(O)c1 | . | . | ? | . | 0% | 2.8µM*
COC(=O)c1ccccc1NC(=O)c1cc2ncc(Br)cn2n1 | -35% | 45µM* | ? | 7.1µM* | -10% | -20%
CCCn1c(SCC(=O)Nc2nnc(-c3ccccc3)s2)nnc1-c1ccccn1 | -9% | 22µM* | ? | ? | -13% | -10%
CCC(=O)N1CCc2cc(Br)cc(S(=O)(=O)N3CCN(c4ccccc4OC)CC3)c21 | . | 10% | 23% | -15% | -3% | 9%
COc1cccc2c(=O)c3cccc(N)c3[nH]c12 | ? | 25µM* | -12% | ? | ? | -12%
C=CCn1c(SCC(=O)NCCCC)nc2scc(-c3ccco3)c2c1=O | ? | 22µM* | 20µM* | 10µM* | -12% | 40µM*
O=C(O)c1ccc(/C=N/NC(=O)c2cc3c(ccc4ccccc43)o2)cc1 | 3% | 40µM* | ? | ? | ? | -34%
CCOc1ccc(N2C(=O)c3n[nH]c(-c4cccs4)c3C2c2cccc(F)c2)cc1 (centres undefined) | . | 8% | 13µM* | . | ? | 1%
CCOC(=O)C[C@H]1c2cc(F)ccc2S(=O)(=O)N1Cc1cc(OC)c(OC)c(OC)c1 | . | . | 9% | . | -4% | -1%
CCOc1ccc(-n2c(=O)c3c(C)c(C)sc3n(CC(=O)NCCc3ccccc3)c2=O)cc1 | . | 1% | -12% | . | 15% | -10%
Cc1c(Cl)cccc1NC(=O)CSc1nc(=O)n(Cc2ccncc2)c2c1CCC2 | . | -3% | -20% | -4% | 1% | 0%[60.1 µM]
CCNc1ncc2nc(CCc3ccccc3)c(=O)n(Cc3ccc(F)cc3)c2n1 | . | . | . | . | . | -2%[60.1 µM]
CCOc1ccccc1NS(=O)(=O)c1cn(C)nc1C | 5%[57.1 µM] | -9% | 89µM* | -16% | 6% | -3%
SMILES | WRN helicase inh | POLB inh | Pol iota inh | Pol eta inh | FEN1 inhibitor | POLK inh
COc1ccc([N+](=O)[O-])cc1NC(=S)NC(C)=O | 3% | 8% | 30% | -19% | 1% | -3%
COC(=O)C(C(C)C)N1CC(=O)c2ccccc2S1(=O)=O (centres undefined) | . | . | 6% | . | 13% | -8%
COc1ccc(C(C)=O)cc1COC(=O)c1ccc(N)c([N+](=O)[O-])c1 | -9% | -6% | 32µM* | -16% | -1% | -4%
O=C(O)CSc1c2c(nc3cc(C(=O)Nc4cccc(C(F)(F)F)c4)ccc13)CCC2 | -14%[11.6 µM] | ? | ? | 40µM* | -5% | ?
O=C(CSc1ccccc1Cl)NC1CCCc2ccccc21 (centres undefined) | -9% | 13µM* | 95% | -7% | -5% | -14%
COc1ccc2cc(C(=O)NCc3ccco3)c(=Nc3ccc(C(=O)O)cc3)oc2c1 | -9% | 20% | -10% | 89µM* | ? | -5%
CCc1ccc2c(O)c3c(cc2c1C(=O)OC)C(=O)c1c(O)ccc(O)c1C3=O | . | . | . | . | . | 7.9µM*
CCCN(C)CCCOc1cc2nc(N3CCCN(C)CC3)nc(NC3CCN(C)CC3)c2cc1OC | . | . | ? | . | 28µM* | -3%
CC1CCCN(c2ncnc3c2cnn3-c2ccc(F)cc2)C1 (centres undefined) | . | -1% | 8% | -18% | -15% | -7%[60.1 µM]
O=C(Cc1ccc(F)cc1)NO | . | . | 21% | . | -1% | -2%
COc1ccc(/C=N\NC(=O)c2cc3c(ccc4ccccc43)o2)cc1O | -13%[11.6 µM] | -20% | 28µM* | 50µM* | ? | -18%
NC(=O)c1ccsc1NC(=O)COC(=O)c1c(F)cccc1Cl | 3% | . | -17% | -11% | -17% | -3%
CCOc1cc(-c2ccc(OC(=O)c3ccc(OC)cc3)c(OC)c2)cc(=O)c2c(C)oc(C)c12 | . | -18% | ? | -11% | -18% | -14%
CC(=O)c1ccc(S(=O)(=O)Nc2ccc(C(=O)N(C)CC(=O)Nc3cccc(C)c3C)cc2)cc1 | 5%[11.6 µM] | . | ? | 32µM* | -13% | ?
Clc1cccc(Nc2ncnc3ccc(Br)cc23)c1 | -24% | 7% | 100µM* | -16% | -24% | -19%
COc1ccccc1CNC(=O)Cc1ccc(Br)cc1 | -23% | 5% | 5% | -8% | 1% | -7%
O=C(Cn1c(SCc2cccc(F)c2)nc2cccnc21)Nc1ccc(F)c(Cl)c1 | . | -29% | -2% | -6% | 11% | -11%

Screening results from PubChem.
